From PubChem BioAssay AID504652 (National Center for Advancing Translational Sciences (NCATS), 2011)
Screen size: about 360,000 compounds; about 11,000 (3.1%) were called active. This is one part of a sample in which actives are shown more often than they occur. Unmarked numbers belong to inactive results. Rule as the data show it: active = activity change below about -30%; inactive = the rest.
% is scaled to controls: 0 for no effect and ±100 for the full control effect.

What follows are compounds tested against D(1A) dopamine receptor (Homo sapiens) (UniProt P21728) (assay: Antagonist of Human D 1 Dopamine Receptor: qHTS). Conditions: HEK293 TREx D1 cells, calcium flux, dopamine EC80; at 10 µM; stronger effect = lower value.
Chain of D(1A) dopamine receptor (Homo sapiens) (P21728 whole entry, looked up): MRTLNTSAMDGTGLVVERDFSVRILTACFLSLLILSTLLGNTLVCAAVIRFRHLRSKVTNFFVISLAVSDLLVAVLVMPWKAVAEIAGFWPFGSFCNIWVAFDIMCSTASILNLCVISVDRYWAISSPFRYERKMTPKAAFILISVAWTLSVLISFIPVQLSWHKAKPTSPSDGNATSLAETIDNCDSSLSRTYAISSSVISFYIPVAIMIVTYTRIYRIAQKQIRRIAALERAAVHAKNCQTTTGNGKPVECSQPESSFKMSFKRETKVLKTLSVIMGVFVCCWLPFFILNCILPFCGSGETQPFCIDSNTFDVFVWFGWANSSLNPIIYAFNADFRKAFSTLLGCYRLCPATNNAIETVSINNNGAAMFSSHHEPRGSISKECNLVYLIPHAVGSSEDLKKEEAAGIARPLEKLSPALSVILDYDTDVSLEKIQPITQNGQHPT
How it was run: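 Tetracycline-induced HEK293 T-REx cells with force-coupled D1 receptor were loaded with a no-wash calcium dye. Compound was added after a 10 s baseline and read kinetically for 180 s; EC80 dopamine was then added and calcium flux followed another 180 s.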
With `COc1c(Cl)cc(C(=O)N(Cc2ccccc2F)C2CCS(=O)(=O)C2)cc1Cl` (stereo not drawn) the activity change, negative = inhibition was -0.91%. Compound `CCS(=O)(=O)N1CCc2cc(C(=O)NCc3ccc(C)cc3)ccc21` has an activity change, negative = inhibition of -4.2%. `COc1ccc(N2C(=O)CS(=O)(=O)C23C(=O)N(Cc2ccc(C)cc2)c2ccccc23)cc1Cl` (stereo not drawn) showed an activity change, negative = inhibition of -16%. `c1ccc(C2CNCc3c2ccc2ccccc32)cc1` (stereo not drawn) was tested, and the activity change, negative = inhibition was -39.2% (active). `CC(NC(=O)CCc1cn(Cc2ccccc2Cl)c2ccccc12)c1ccccc1` (stereo not drawn) gave an activity change, negative = inhibition of -6.68%. Work on `NS(=O)(=O)c1ccc(CCNC(=S)Nc2ccc(S(N)(=O)=O)cc2)cc1` yielded an activity change, negative = inhibition of -10.1%. For `Cc1cccc(-n2c(SCC(N)=O)nc3c(oc4ccccc43)c2=O)c1`, the activity change, negative = inhibition was -16.4%. Work on `Cc1ccccc1CNC(=O)C1CCCN(S(=O)(=O)N(C)c2ccc(F)cc2)C1` (stereo not drawn) yielded an activity change, negative = inhibition of -10.3%. With `O=C(NCc1ccco1)c1ccc(NS(=O)(=O)c2cccc([N+](=O)[O-])c2)cc1` the activity change, negative = inhibition was -51.9% (active). `Cc1ccc(C)c2sc(NC(=O)c3ccc(S(=O)(=O)N4CCCC4)cc3)nc12` was tested, and the activity change, negative = inhibition was 5.67%. `CCN(CC)c1ccc(NC(=O)CN2C(=O)c3cccnc3Oc3ccc(Cl)cc32)c(C)c1` showed an activity change, negative = inhibition of -6.59%. With `O=C(Nc1nnc(S(=O)(=O)N2CCCc3ccccc32)s1)c1cccc(F)c1` the activity change, negative = inhibition was -7.22%. With `O=C(CC1NCCc2ccccc21)Nc1cccc(Cl)c1` (stereo not drawn) the activity change, negative = inhibition was -31.7% (active). Work on `Cc1ccc2c(c1)N(C(=O)CCC(=O)NCc1ccccc1F)CC(C)O2` (stereo not drawn) yielded an activity change, negative = inhibition of -22.7%. With `COc1cc(OC)cc(-c2nc3nc(C)c(CCC(=O)Nc4ccc(C)cc4)c(C)n3n2)c1` the activity change, negative = inhibition was -10.7%. `CCc1ccc(CNC(=O)c2cc3c(=O)n(CC)c4ccccc4c3s2)cc1` showed an activity change, negative = inhibition of 11%. `CN1CCN(C(CNC(=O)c2ccccc2F)c2ccc3c(c2)OCO3)CC1` (stereo not drawn) gave an activity change, negative = inhibition of 8.69%. `COc1cccc(NC(=O)C(=O)NCC(c2ccc3c(c2)OCO3)N2CCN(C)CC2)c1` (stereo not drawn) showed an activity change, negative = inhibition of 27.8%. For `COc1ccccc1CN1CCC(CNC(=O)c2cnn(-c3ccccc3Cl)c2C2CCN(C(=O)OC(C)(C)C)CC2)CC1`, the activity change, negative = inhibition was -9.9%. With `Cc1cc(C)cc(NC(=O)c2cnc3sc(N4CCCC4)nn3c2=O)c1` the activity change, negative = inhibition was -28.3%. In the case of `O=C(Cn1c(=O)n(Cc2ccccc2)c(=O)c2sc3ccccc3c21)Nc1ccccc1F`, the activity change, negative = inhibition is reported as 0.434%. `COc1ccc(NC(=O)CN2CCCN(Cc3ccccc3)S2(=O)=O)cc1` gave an activity change, negative = inhibition of -2.48%. For `COC(=O)c1ccc(NC(=O)c2ccccc2NS(=O)(=O)c2ccccc2)cc1`, the activity change, negative = inhibition was -42.5% (active). With `Cc1cc(/C=C2\SC(=Nc3ccc(N4CCOCC4)cc3)N(C)C2=O)c(C)n1-c1cccnc1` the activity change, negative = inhibition was -38% (active). With `Clc1cccc(Cl)c1OCCOCCNCc1ccccc1` the activity change, negative = inhibition was -39.7% (active). Compound `CCOC(=O)c1scc(-c2ccc(C)cc2)c1S(=O)(=O)Nc1cc(C)ccc1C` has an activity change, negative = inhibition of -6.21%. `COc1ccc(-n2nc(C(=O)NCCc3ccc(Cl)cc3)c3c4ccccc4n(C)c3c2=O)cc1Cl` was tested, and the activity change, negative = inhibition was -3.18%. `Cc1ccc(Nc2ccc(C(N)=O)cc2[N+](=O)[O-])cc1` was tested, and the activity change, negative = inhibition was -47.2% (active). In the case of `Cc1nn(C)c2c1c(C(F)(F)F)cc(=O)n2C(C)C(=O)NCc1ccc(Cl)cc1` (stereo not drawn), the activity change, negative = inhibition is reported as 16.7%. With `COc1ccccc1-c1cc(C(F)(F)F)nc(S(=O)(=O)CCCC(=O)Nc2ccc(F)cc2F)n1` the activity change, negative = inhibition was -9.9%. Compound `CC(C)NC(=O)/C(C#N)=C\c1ccc(N(C)C)c(Br)c1` has an activity change, negative = inhibition of -4.83%. `COc1ccccc1N1CCN(S(=O)(=O)CCNC(=O)COc2ccc(F)cc2)CC1` showed an activity change, negative = inhibition of -4.69%. For `Cc1cccc(N2CCN(C(=O)c3cc4c(=O)oc5ccccc5c4s3)CC2C)c1` (stereo not drawn), the activity change, negative = inhibition was -15.4%. `CCCOc1ccc(C2c3c(-c4ccccc4O)n[nH]c3C(=O)N2Cc2cccnc2)cc1` (stereo not drawn) was tested, and the activity change, negative = inhibition was 27.7%. In the case of `CCN(CC)CCN(C(=O)c1ccc(N2C(=O)CCC2=O)cc1)c1nc2cc3c(cc2s1)OCO3`, the activity change, negative = inhibition is reported as 6.3%. For `Cc1ccccc1C(=O)N1CCN(c2ccc(NC(=O)c3cccs3)cc2)CC1`, the activity change, negative = inhibition was -61.2% (active). For `Cc1ccc(-n2ncc3c(NCCCn4ccnc4)ncnc32)cc1Cl`, the activity change, negative = inhibition was -30.7% (active). Compound `COc1ccc(CNC(=O)c2ccc3c(c2)nc2n3CCOC2)c(OC)c1` has an activity change, negative = inhibition of 1.06%. With `CCOC(=O)c1cc(-c2ccccc2)n(-c2cccc(C(=O)Nc3cc(OC)cc(OC)c3)c2)c1C` the activity change, negative = inhibition was -24.9%. `CC(C)c1ccc(NC(=O)Cn2nnc(C(=O)NCCc3ccccc3)c2N)cc1` showed an activity change, negative = inhibition of -8.95%. `COc1ccc(NC(=O)NCc2ccc3c(c2)OCO3)c(OC)c1` showed an activity change, negative = inhibition of 2.8%. `COc1ccccc1CN(C)C(=O)C1(c2ccc(Cl)cc2)CC1` showed an activity change, negative = inhibition of -0.3%. For `O=C(COc1ccccc1)Nc1ccc(N2CCN(C(=O)c3cccs3)CC2)cc1`, the activity change, negative = inhibition was -10.9%. Work on `CC1CCC(NC(=O)CNC(=O)c2ccc3ccccc3c2)CC1` (stereo not drawn) yielded an activity change, negative = inhibition of -16.3%. In the case of `CCOc1ccc(NC(=O)C(C)N2C(=O)c3ccccc3C2=O)cc1` (stereo not drawn), the activity change, negative = inhibition is reported as -42.7% (active). In the case of `CCOc1ccc(C(=O)NC(=S)Nc2ccc(NC(=O)C(C)C)cc2)cc1[N+](=O)[O-]`, the activity change, negative = inhibition is reported as -38.8% (active). With `O=C(c1cc(-c2ccc(Cl)cc2)on1)N1CCN(c2ccccc2)CC1` the activity change, negative = inhibition was 8.05%. For `O=S(=O)(c1ccc(SCc2ccc(Br)cc2)nc1)N1CCOCC1`, the activity change, negative = inhibition was -43.1% (active). Compound `Cc1ccc(S(=O)(=O)c2nc(NCCCn3ccnc3)sc2Cl)cc1` has an activity change, negative = inhibition of 8.73%. With `CCOc1ncccc1C(=O)NCCc1ccc(OC)cc1` the activity change, negative = inhibition was 8.92%. `O=C(Cc1ccc(-n2c(=O)[nH]c3ccccc3c2=O)cc1)N1CCN(c2cccc(Cl)c2)CC1` showed an activity change, negative = inhibition of -8.8%. In the case of `O=C(Nc1ccc([N+](=O)[O-])cc1)C1(c2ccccc2)CCOCC1`, the activity change, negative = inhibition is reported as -11.2%. `Cc1ccn(CC(=O)N2N=C(C(F)F)CC2(O)C(F)F)n1` (stereo not drawn) gave an activity change, negative = inhibition of 3.73%. `CC1=NN(C(=O)CCc2ccccc2O)C(O)(C(F)(F)F)C1` (stereo not drawn) gave an activity change, negative = inhibition of 12.3%. Work on `COc1ccccc1C(=O)Nc1ccnn1C1CCN(Cc2cnn(C)c2)CC1` yielded an activity change, negative = inhibition of 1.08%. In the case of `O=C(Nc1cccc([N+](=O)[O-])c1)Nn1cnnc1`, the activity change, negative = inhibition is reported as -44.2% (active). `COc1ccc(-c2cn3nc(N4CCC(C(=O)Nc5cccc(C)c5C)CC4)sc3n2)cc1` gave an activity change, negative = inhibition of -7.07%. `Cc1ccc(CC2C(=O)N(c3ccc(F)cc3)C(=O)C2C)cc1` (stereo not drawn) showed an activity change, negative = inhibition of -14.1%.
